Calls of active or inactive are those of the source.

The test system of experiment [1] is Plasmodium falciparum Sir2 (PF13_0152, Sir2A). Nature of the experiment: pfSir2 binders on small-molecule microarrays, primary screen, biochemical, small-molecule microarray, 635 nm fluorescence (AID 1098).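 Further: score merges spot fluorescence intensity with its signal-to-noise ratio.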 The settings on record: small-molecule microarray binding, fluorescence 635 nm; higher = more signal.
Experiment [2] is described as follows: small-molecule microarray binders of probe aDKK1, primary screen, biochemical, biotinylated probe, 635/667 nm fluorescence (AID 1099).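 Further: score merges 667nm spot fluorescence with signal to noise across triplicate slides.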 The settings on record: higher = more signal.
A short description of experiment [3]: small-molecule microarray binders of probe aCHRDL2, primary screen, biochemical, biotinylated probe, 635/667 nm fluorescence (AID 1100). The note with it: higher = more signal.
A short description of experiment [4]: splicing luciferase reporter signal modulators, primary screen, spliceosome inhibition project, cell-based, HEK293, splice +/- reporter (AID 1101).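 Further: HEK293 cells carrying a splicing-competent luciferase reporter gene; test concentration not given here.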 The note with it: luminescence, 24 h, higher = more signal, called active from +8 up or from −8 down.
The target in experiment [5] is Fibroblast growth factor 10 (Homo sapiens) (UniProt O15520). Nature of the experiment: FGF10 binders on small-molecule microarrays, primary screen, biochemical, small-molecule microarray, 635 nm fluorescence (AID 1102). The settings on record: FGF10 binding, fluorescence 635 nm, higher = more signal.
In experiment [6] the test system is glycogen synthase kinase-3 (GSK3A per assay name; protocol says GSK3B). The experiment can be described thus: GSK3 binders on small-molecule microarrays, primary screen, biochemical, small-molecule microarray, 635 nm fluorescence, GSK3A (AID 1103). Further: the record names both GSK3A and GSK3B. The note with it: small-molecule microarray binding, fluorescence 635 nm; higher = more signal.
The target of experiment [7] is Epidermal growth factor receptor (Homo sapiens) (UniProt P00533). Nature of the experiment: EGFR binders on small-molecule microarrays, primary screen, biochemical, small-molecule microarray, 635 nm fluorescence (AID 1104).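 Further: score merges 667 nm emission intensity with spot signal to noise over triplicate slides.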 The note with it: EGFR binding, higher = more signal.
For experiment [8], the target named is Follistatin-related protein 3 (Homo sapiens) (UniProt O95633). Nature of the experiment: FSTL3 binders on small-molecule microarrays, primary screen, biochemical, small-molecule microarray, 635 nm fluorescence (AID 1105).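 Further: score merges emission near 667 nm and signal to noise per printed spot across three slides.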 The note with it: FSTL3 binding, higher = more signal.
For experiment [9], the target named is Dickkopf-related protein 1 (Homo sapiens) (UniProt O94907). Nature of the experiment: DKK1 binders on small-molecule microarrays, primary screen, biochemical, small-molecule microarray, 635 nm fluorescence scan (AID 1106).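 Further: score merges emission near 667 nm with signal to noise over three replicate slides.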 The settings on record: DKK1 binding, higher = more signal.
For experiment [10], the system named is Inhibin beta A chain (activin A). Nature of the experiment: INHBA (activin A) binders on microarrays, primary screen, biochemical, small-molecule microarray, 635 nm fluorescence scan (AID 1107).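 Further: mouse activin A protein probed at 4.33 µg/mL on printed slides; score merges bound-protein fluorescence near 667 nm with spot signal-to-noise.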 The note with it: small-molecule microarray binding, higher = more signal.
Experiment [11] deals with Human papillomavirus type 1a protein E7 (residues 44-93). Nature of the experiment: HPV1a E7 fragment binders on microarrays, primary screen, biochemical, small-molecule microarray, residues 44-93, 635 nm fluorescence (AID 1108).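 Further: E7 fragment applied at 1 µg/mL in TBST for 1 h at 4 C; score combines spot fluorescence with its signal to noise ratio.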 The settings on record: small-molecule microarray binding, fluorescence 635 nm; higher = more signal.
Experiment [12] can be described thus: modulators of HCV replicon luciferase signal, primary screen, HCV replication inhibitor project, Huh7 cells, luciferase reporter (AID 1109).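 Further: huh7 hepatoma cells harbouring a luciferase neomycin HCV replicon reporter; luciferase luminescence as measure of HCV replicon replication; test concentration not given here.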 The settings on record: 48 h, higher = more signal.
The target of experiment [13] is Left-right determination factor 2 (Homo sapiens) (UniProt O00292). Nature of the experiment: LEFTY2 binders on small-molecule microarrays, primary screen, biochemical, small-molecule microarray, 635 nm fluorescence scan (AID 1110). The note with it: LEFTY2 binding, higher = more signal.
Experiment [14] addresses Calmodulin-1 (Homo sapiens) (UniProt P0DP23). The experiment can be described thus: CALM1 binders on microarrays, EGTA buffer, profiling panel, biochemical, small-molecule microarray, Cy5-labelled CALM1 (AID 1111).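 Further: labelled calmodulin applied in Tris saline Tween buffer holding calcium plus EGTA and DTT.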 The note with it: Cy5-CALM1 binding fluorescence, higher = more signal.
Experiment [15] has the same target. Nature of the experiment: calcium-bound CALM1 binders on microarrays, profiling panel, artefact control for SMM control-protein annotation, biochemical, small-molecule microarray, Cy5-labelled CALM1, plus calcium (AID 1112).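 Further: score merges spot fluorescence with signal to noise from triplicate slides.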 The note with it: Cy5-CALM1 binding fluorescence, higher = more signal.
Experiment [16] is described as follows: small-molecule microarray binders of probe aWnt5a, primary screen, biochemical, biotinylated probe, 635/667 nm fluorescence (AID 1113).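 Further: score merges 667 nm fluorescence intensity with signal-to-noise per printed feature.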 The settings on record: higher = more signal.
A short description of experiment [17]: small-molecule microarray binders of probe aShh, primary screen, biochemical, biotinylated probe, 635/667 nm fluorescence (AID 1114).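 Further: probe is biotin-labelled aShh protein from a stem cell growth factor screen; measures binding of labelled protein to compounds printed on the slide; score merges feature fluorescence at 667 nm with signal-to-noise.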 The note with it: higher = more signal.
Experiment [18] can be described thus: small-molecule microarray binders of probe aNog, primary screen, biochemical, biotinylated probe, 635/667 nm fluorescence (AID 1115).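 Further: probe is biotinylated aNog protein used at 0.15 µg/mL for 1 h at 4 C; z-score combines 667 nm fluorescence of each spot with its signal to noise.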 The settings on record: higher = more signal.
Experiment [19] has as its target Torsin-1A-interacting protein 1 (Homo sapiens) (UniProt Q5JTV8). Nature of the experiment: LAP1 binders from COS7 cell lysate, primary screen, small-molecule microarray, 635/667 nm fluorescence (AID 1116). The settings on record: COS7-hLAP1 lysate binding, 635 nm fluorescence, higher = more signal.
In experiment [20] the target is Alpha-bungarotoxin (Bungarus multicinctus) (UniProt P60615). The experiment can be described thus: alpha-bungarotoxin binders on microarray, profiling panel, artefact control for SMM control protein annotation, biochemical, small-molecule microarray, Alexa647 label, 635/667 nm fluorescence (AID 1117). The settings on record: alpha-BTX-A647 binding fluorescence, higher = more signal.
Chain of Alpha-bungarotoxin (Bungarus multicinctus) (P60615 whole entry, looked up): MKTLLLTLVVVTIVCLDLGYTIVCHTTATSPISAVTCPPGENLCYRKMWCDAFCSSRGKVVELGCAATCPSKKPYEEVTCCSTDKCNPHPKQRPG

Chain of Left-right determination factor 2 (Homo sapiens) (O00292 whole entry, looked up): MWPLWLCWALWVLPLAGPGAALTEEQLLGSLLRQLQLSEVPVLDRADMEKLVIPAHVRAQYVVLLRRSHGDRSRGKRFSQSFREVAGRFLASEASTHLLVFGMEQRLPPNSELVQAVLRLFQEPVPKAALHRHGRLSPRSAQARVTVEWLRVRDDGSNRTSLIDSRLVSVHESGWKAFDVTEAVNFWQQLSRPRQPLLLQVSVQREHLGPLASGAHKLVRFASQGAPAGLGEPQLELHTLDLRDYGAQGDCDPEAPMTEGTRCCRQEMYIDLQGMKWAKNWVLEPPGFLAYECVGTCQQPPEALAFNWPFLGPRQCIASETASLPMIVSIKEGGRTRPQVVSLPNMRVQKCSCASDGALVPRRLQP
Chain of Fibroblast growth factor 10 (Homo sapiens) (O15520 whole entry, looked up): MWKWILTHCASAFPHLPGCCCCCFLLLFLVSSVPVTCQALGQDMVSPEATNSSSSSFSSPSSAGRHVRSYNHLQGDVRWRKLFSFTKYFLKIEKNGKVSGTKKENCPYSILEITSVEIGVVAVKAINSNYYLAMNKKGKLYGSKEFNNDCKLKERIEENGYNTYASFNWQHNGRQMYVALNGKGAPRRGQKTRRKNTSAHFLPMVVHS
Chain of Torsin-1A-interacting protein 1 (Homo sapiens) (Q5JTV8 whole entry, looked up): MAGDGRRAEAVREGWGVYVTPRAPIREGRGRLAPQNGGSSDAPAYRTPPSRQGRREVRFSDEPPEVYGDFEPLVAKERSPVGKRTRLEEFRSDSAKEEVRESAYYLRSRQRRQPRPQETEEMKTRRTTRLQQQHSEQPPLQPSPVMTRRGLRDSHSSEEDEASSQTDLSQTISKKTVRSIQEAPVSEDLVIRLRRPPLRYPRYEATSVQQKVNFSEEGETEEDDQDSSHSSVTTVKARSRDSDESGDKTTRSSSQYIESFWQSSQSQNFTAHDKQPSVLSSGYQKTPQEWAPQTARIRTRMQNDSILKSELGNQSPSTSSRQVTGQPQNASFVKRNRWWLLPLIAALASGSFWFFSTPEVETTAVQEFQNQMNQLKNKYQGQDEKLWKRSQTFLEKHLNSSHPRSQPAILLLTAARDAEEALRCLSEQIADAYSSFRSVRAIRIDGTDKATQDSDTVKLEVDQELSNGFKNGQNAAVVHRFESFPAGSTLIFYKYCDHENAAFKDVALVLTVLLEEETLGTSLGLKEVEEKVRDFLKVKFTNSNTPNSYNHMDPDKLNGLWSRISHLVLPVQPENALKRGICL
Chain of Dickkopf-related protein 1 (Homo sapiens) (O94907 whole entry, looked up): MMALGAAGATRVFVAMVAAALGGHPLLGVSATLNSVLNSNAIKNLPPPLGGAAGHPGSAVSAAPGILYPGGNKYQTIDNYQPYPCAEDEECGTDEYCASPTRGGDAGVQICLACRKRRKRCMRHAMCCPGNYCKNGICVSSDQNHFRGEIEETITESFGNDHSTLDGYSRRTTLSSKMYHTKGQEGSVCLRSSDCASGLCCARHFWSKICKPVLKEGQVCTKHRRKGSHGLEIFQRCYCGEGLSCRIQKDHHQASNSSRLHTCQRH
Chain of Follistatin-related protein 3 (Homo sapiens) (O95633 whole entry, looked up): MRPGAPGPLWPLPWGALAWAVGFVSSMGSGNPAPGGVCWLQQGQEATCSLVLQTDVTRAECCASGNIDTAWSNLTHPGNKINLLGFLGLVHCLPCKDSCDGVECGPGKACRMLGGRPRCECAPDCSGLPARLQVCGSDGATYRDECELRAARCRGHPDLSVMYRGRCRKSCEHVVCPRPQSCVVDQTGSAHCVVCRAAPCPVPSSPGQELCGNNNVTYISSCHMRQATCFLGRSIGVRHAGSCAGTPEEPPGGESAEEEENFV
Chain of Epidermal growth factor receptor (Homo sapiens) (P00533 whole entry, looked up): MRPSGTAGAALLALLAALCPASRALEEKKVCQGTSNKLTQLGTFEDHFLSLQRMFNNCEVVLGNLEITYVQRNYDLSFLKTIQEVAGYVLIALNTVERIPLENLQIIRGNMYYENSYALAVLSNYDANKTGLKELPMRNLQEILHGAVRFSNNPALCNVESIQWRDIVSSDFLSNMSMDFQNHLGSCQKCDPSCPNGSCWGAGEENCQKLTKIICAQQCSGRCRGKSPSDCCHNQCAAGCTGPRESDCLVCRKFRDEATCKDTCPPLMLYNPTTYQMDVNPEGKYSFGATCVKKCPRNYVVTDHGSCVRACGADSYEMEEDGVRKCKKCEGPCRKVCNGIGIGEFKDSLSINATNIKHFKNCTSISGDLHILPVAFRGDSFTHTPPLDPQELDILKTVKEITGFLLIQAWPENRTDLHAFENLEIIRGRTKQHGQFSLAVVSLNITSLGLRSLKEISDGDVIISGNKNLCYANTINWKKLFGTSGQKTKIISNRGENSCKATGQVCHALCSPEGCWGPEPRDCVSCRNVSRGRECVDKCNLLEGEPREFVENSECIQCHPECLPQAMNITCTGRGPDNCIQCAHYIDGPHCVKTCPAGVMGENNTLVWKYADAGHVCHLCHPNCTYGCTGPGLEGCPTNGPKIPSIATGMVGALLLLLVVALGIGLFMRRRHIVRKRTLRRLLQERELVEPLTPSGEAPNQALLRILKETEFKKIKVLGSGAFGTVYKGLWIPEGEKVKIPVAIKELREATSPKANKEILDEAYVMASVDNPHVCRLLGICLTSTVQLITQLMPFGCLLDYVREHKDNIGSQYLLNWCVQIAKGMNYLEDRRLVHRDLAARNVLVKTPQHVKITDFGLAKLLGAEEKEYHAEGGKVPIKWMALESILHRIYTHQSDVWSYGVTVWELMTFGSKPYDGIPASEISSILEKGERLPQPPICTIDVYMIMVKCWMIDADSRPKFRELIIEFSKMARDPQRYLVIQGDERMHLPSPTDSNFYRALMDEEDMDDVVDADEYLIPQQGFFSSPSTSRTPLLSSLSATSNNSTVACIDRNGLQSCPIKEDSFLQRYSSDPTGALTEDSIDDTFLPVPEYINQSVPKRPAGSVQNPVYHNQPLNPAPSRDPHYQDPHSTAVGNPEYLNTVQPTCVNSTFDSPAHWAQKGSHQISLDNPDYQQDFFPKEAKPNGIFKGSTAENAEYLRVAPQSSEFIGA

For the compound `O=C1C=C(c2ccccc2)C(=O)C2=C1CC([C@H]1Oc3ccccc3S(=O)(=O)N3CCC[C@@H]13)=CC2`, the composite z-score in [1] is -0.365; in experiment [2] it was -0.191; in experiment [3], -0.569; in experiment [5], 0.0925; in [6], -0.009; in experiment [7] it was 0.0548. Further, the composite z-score was -0.365 in [8]; 0.155 in experiment [9]; 0.718 in experiment [10]; 0.529 in experiment [11]; 0.0208 in [13]; 0.042 in experiment [14]. In addition, the composite z-score is -0.207 in experiment [15]; -0.124 in experiment [16]; -0.304 in experiment [17]; -0.172 in [18]; 0.0279 in experiment [19]; 0.0221 in experiment [20]. The z-score in experiment [4] was -2.32 (inactive); in [12], -3.98.
Consider `O=C1[C@@H]2[C@@H](CC(COc3ccccc3)=C([C@H](O)CCc3ccccc3)[C@@H]2CO)C(=O)N1Cc1ccccc1`, for which the composite z-score is 0.764 in [1]; -0.0833 in experiment [2]; -0.264 in experiment [3]; 0.408 in [5]; -0.0949 in [6]; 0.256 in [7]. In addition, the composite z-score in experiment [8] came out at 0.679; in [9] it was 0.286; in experiment [10], 0.343; in experiment [11] it was 0.778; in [13], 0.399; in experiment [14] it was 0.615. Besides, the composite z-score in experiment [15] was -0.346; in experiment [16] it was -0.1; in experiment [17], -0.0553; in experiment [18], -0.172; in experiment [19], 0.47; in experiment [20], 0.495. Moreover, the z-score in experiment [4] is 0.187 (inactive); in experiment [12], -2.21.
For the compound `C=C(COC)/C(=C/C[C@@H](OC(C)=O)c1ccccc1OCCO)c1cnc2ccccc2c1`, the composite z-score in experiment [1] was 1.24; in [2] it was -0.151; in experiment [3], -0.112; in experiment [5], 1.39; in [6] it was 0.344; in [7], 0.26. The composite z-score in experiment [8] amounted to 1.44; in experiment [9] it was 0.336; in experiment [10], 1.78; in experiment [11], 1.17; in experiment [13] it was 0.248; in experiment [14] it was 0.35. Also, the composite z-score in [15] was -0.716; in [16], -0.1; in [17], 0.0796; in experiment [18], 0.329; in experiment [19], 1.73; in [20], 1.56. The z-score in experiment [4] was 0.617 (inactive); in experiment [12], -1.95.
Consider `COC(=O)[C@@]1(Cc2ccc(OC)cc2)[C@H]2c3cc(C(=O)N(C)C)[nH]c3C[C@H]2CN1C(=O)c1ccccc1`, for which the composite z-score in experiment [1] was 1.03; in [2], 0.416; in experiment [3] it was 0.564; in experiment [5], 1.12; in experiment [6], -0.54; in experiment [7] it was -0.144. For the same compound, the composite z-score in experiment [8] is -0.273; in [9], -0.465; in experiment [10] it was 0.0999; in experiment [11], -0.65; in [13], -0.228; in [14], -0.0912. In addition, the composite z-score is -0.242 in experiment [15]; -0.176 in [16]; 0.128 in experiment [17]; 0.516 in experiment [18]; -0.223 in [19]; 0.0334 in experiment [20]. Besides, the z-score was 0.569 (inactive) in [4] and -0.536 in experiment [12].
Regarding `C=CCC(OC(C)=O)[C@@H]1[C@@H](N(Cc2cccc3ccccc23)C(=O)Cc2ccc(OC)cc2)c2cc(OCCCO)ccc2N1C(=O)c1ccc2ccccc2c1` (stereo not given in full), the composite z-score in [1] was 0.0596; in [2], 0.0644; in experiment [3], 0.256; in experiment [5], 0.045; in experiment [6] it was -0.344; in experiment [7], 0.0359. The composite z-score is 0.627 in experiment [8]; 0.234 in experiment [9]; 1.35 in experiment [10]; 0.233 in [11]; 0.139 in experiment [13]; 0.468 in experiment [14]. The composite z-score was -0.385 in [15]; -0.0398 in [16]; 0.138 in [17]; -0.23 in experiment [18]; 0.119 in experiment [19]; 0.337 in experiment [20]. The z-score in experiment [4] is -1.68 (inactive); in [12] it was -0.922.
Consider `CC(C)N1C(=O)c2ccccc2[C@@H](C(=O)NCC(F)(F)F)[C@@H]1c1ccc(CO)cc1`, for which the composite z-score in [1] is 0.861; in experiment [2], -0.0674; in experiment [3], 0.53; in experiment [5], -0.746; in [6] it was -0.871; in experiment [7], -0.318. Moreover, the composite z-score in experiment [8] is -0.464; in experiment [9], -0.459; in experiment [10], 0.935; in [11] it was 0.124; in [13], 0.0101; in experiment [14] it was -0.257. For the same compound, the composite z-score was -0.224 in [15]; -0.0334 in experiment [16]; -0.0626 in experiment [17]; 0.128 in [18]; 0.287 in experiment [19]; -0.143 in experiment [20]. Moreover, the z-score in experiment [4] was 0.655 (inactive); in experiment [12] it was 0.568.

Source of the values: PubChem BioAssay.
